# Screening results deposited in PubChem by several laboratories.
# Rows were chosen to be rich in hits. Some 4.5% of all compounds tested hit in one or more screens of this group.
# tim10-1 inh: growth inhibitors of tim10-1 mutant yeast | S. cerevisiae tim10-1 ts strain growth, BacTiter-Glo, 24 h | inhibition, % at 20 µM | 2.2% of 330,000 active;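 active = inhibition of at least 40%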;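 also: mutant grown at 25 °C; 0% = DMSO wells with yeast and 100% = wells holding no yeast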
# NALP3 yeast inh: NALP3 inhibition in yeast. inhibition, % at 10 µM. 0.39% of 330,000 active. Yeast reconstituted NLRP3/ASC/caspase-1, beta-gal luminescence, 24 h;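 active = inhibition of 50% or more; inactive = inhibition below 50%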;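 also: plate controls were induced DMSO wells for no effect and uninduced yeast grown without galactose for full effect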
# SKKanGAS inh: inhibitors of SKKanGAS S. pyogenes growth in kanamycin (SK-promoter or general growth effect); BacTiter-Glo, 6 h; inhibition, % at 7.5 µM; 1.3% of 300,000 active; AID 1662;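 active = mean replicate score, as percent of positive control median, at least 50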;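 also: strain carries kanamycin resistance gene driven by streptokinase promoter and grows in 40 µg/ml kanamycin; loss of luminescence reflects streptokinase promoter inhibition or plain growth inhibition; 0% = median of DMSO wells and 100% = positive control at its reference dose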
# PfHsp90 yeast 2: reduces growth (ATP signal) of yeast expressing P. falciparum Hsp90; S. cerevisiae expressing PfHsp90, BacTiter-Glo ATP, 48 h; yeast lacking PDR1 and PDR3 efflux regulators; inhibition, % at 9.4 µM; 0.32% of 310,000 active;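 active = every replicate shows inhibition above about 80%, whatever the replicate mean, limit read from the data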;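 also: 0% = DMSO neutral controls and 100% = 20 µM radicicol positive controls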
# tim23-1 inh: inhibits growth of tim23-1 mutant yeast | S. cerevisiae tim23-1 growth, BacTiter-Glo luminescence, 24 h | inhibition, % at 20 µM | 1.3% of 330,000 active;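 active = growth inhibition of the mutant yeast at or above 50%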;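 also: temperature-sensitive mutant grown at 25 °C; plate controls were DMSO-treated mutant yeast for no effect and medium wells lacking yeast for full effect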
# TIM10 inh: inhibits growth of TIM10 yeast strain; AID 463195; inhibition, % at 10 µM; 1.4% of 330,000 active; S. cerevisiae TIM10 strain growth, BacTiter-Glo luminescence, 24 h;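 active = inhibition of 40% or more at the single tested concentration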;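 also: wild-type TIM10 isogenic control strain grown at permissive 25 °C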
# tim23-1 conf: confirmation of tim23-1 mutant yeast growth inhibitors | shares compounds with tim23-1 inh | S. cerevisiae tim23-1 growth, BacTiter-Glo luminescence, 24 h | inhibition, % at 20 µM | 83% of 4,400 active | AID 463218;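 active = inhibition above about 39% in either of two replicate wells at 20 µM, limit read from the data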;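 also: temperature-sensitive tim23-1 mutant grown at 25 °C; 0% = DMSO wells with yeast and 100% = medium wells without yeast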
# The depositor's hits bear a star; . = not tested or not shown.
SMILES,tim10-1 inh,NALP3 yeast inh,SKKanGAS inh,PfHsp90 yeast 2,tim23-1 inh,TIM10 inh,tim23-1 conf
COc1cc2c(c(OC)c1OC)C(=O)C(=Cc1ccccc1)O2,.,.,.,-1,.,.,.
N#Cc1ccc(-c2csc(NNC(=O)c3ccccc3)n2)cc1,4,19,17,.,9,-6,.
COc1ccccc1/C=N/NC(=O)NC12CC3CC(CC(C3)C1)C2,24,10,13,-3,48,27,.
COc1cc(SC)ccc1C(=O)Nc1ccc2c(c1)OCCO2,27,31,2,-24,51*,-3,45*
CC1CCC(C(O)(C(=O)O)C2CCCCC2)CC1C (configuration not stated),.,.,.,-40,.,.,.
O=C(CCNC(=O)c1ccc([N+](=O)[O-])cc1)Nc1ccc(S(=O)(=O)N2CCOCC2)cc1,5,18,8,.,14,0,.
COc1ccccc1-c1nc(SCC(=O)N(C)c2ccccc2)c2c(=O)n(C)c(=O)n(C)c2n1,25,20,8,0,13,7,.
CN(CC(=O)Nc1cccc(F)c1)C(=O)c1ccc2c(c1)CC(c1ccccc1)OC2=O (configuration not stated),-3,24,.,11,12,6,.
COc1ccc(NC(=O)CSc2ncccc2C(=O)OC(C)C)cc1OC,7,10,-4,.,11,-1,.
CC(NC(=O)CN1CCN(CC(=O)Nc2ccccc2Cl)CC1)c1ccc(Br)cc1 (configuration not stated),8,17,.,-1,22,11,.
CN(C)c1ccc(N=Cc2nc(-c3ccccc3)oc2OC(=O)c2cccc(Br)c2)cc1,12,40,9,-18,17,5,.
C[C@H](CO)N1C[C@H](C)[C@@H](CN(C)C(=O)Nc2ccc3c(c2)OCO3)Oc2ccc(NC(=O)CCN3CCOCC3)cc2C1=O,-4,5,.,17,0,-4,.
Cc1ccc(C(=O)NC(=S)Nc2ccc(CN3CCOCC3)cc2)cc1,15,8,0,12,52*,-18,13
O=C(Nc1ccc(N2CCN(C(=O)c3cccs3)CC2)cc1)c1ccccc1Cl,19,18,1,-33,6,15,.
Cc1ccc2occ(/C=N/NC(=O)c3ccccc3Br)c(=O)c2c1,31,10,3,2,63*,23,66*
Cc1cccc(N2CCc3c2nc2ccc(Br)cc2c3N)c1,32,37,10,3,76*,28,63*
COC(=O)c1[nH]c2cc(C)ccc2c1NC(=O)CN1CCCc2ccccc21,38,24,3,0,21,19,.
Cc1ccccc1NC(=S)NC(=O)c1cncc(Br)c1,31,21,-6,-10,34,13,.
COc1ccc(C(=O)Nc2nc3ccccc3s2)cc1,-12,28,-1,1,55*,6,25
COc1ccc2c(c1)NC(c1ccc(N(C)C)cc1)c1cccn1-2 (configuration not stated),39,16,28,-1,56*,36,61*
O=C(NC(=S)NCc1ccccc1)C1CCCCC1,20,42,14,62,55*,13,26
Cc1ccc(C(=O)N/N=C/c2ccc(-c3ccc(Br)cc3[N+](=O)[O-])o2)o1,17,20,5,-23,50*,24,67*
COc1ccc2nc(Nc3ccccc3)sc2c1,33,16,1,5,56*,26,32
COCCNC(=O)/C(C#N)=C/c1cccc(NC(=O)c2ccccc2Cl)c1,38,27,-2,11,31,27,.
CC1CCC(NC(=O)CSc2nncn2C)CC1 (configuration not stated),-10,7,.,.,-4,-1,.
SMILES,tim10-1 inh,NALP3 yeast inh,SKKanGAS inh,PfHsp90 yeast 2,tim23-1 inh,TIM10 inh,tim23-1 conf
COc1ccc2c(c1)C(c1ccc([N+](=O)[O-])cc1)=NNC(c1ccco1)=N2,39,33,29,8,53*,33,37*
CCOC(=O)C1CCN(S(=O)(=O)c2ccc3c(c2)CC(C)N3C(=O)C2CCC2)CC1 (configuration not stated),27,-1,-1,10,51*,38,43*
C=C(C(=O)Oc1ccccc1C(C)(C)C)c1ccccc1,39,24,.,.,59*,37,56*
Cc1ccn2cc(C(=O)Nc3ccccc3N3CCOCC3)nc2c1,20,30,-4,.,56*,33,41*
O=C(Cc1c(F)cccc1Cl)Nc1ccc(S(=O)(=O)Nc2nccs2)cc1,-8,10,-2,-21,1,-14,.
COc1ccc(C)cc1N(C(=O)c1ccccc1)c1nc2ccccc2s1,20,15,-1,-11,32,30,.
O=Cc1cc2ccccc2nc1SCc1ccc(Cl)c(Cl)c1,19,5,45,-56,60*,8,44*
CC(=O)c1c(O)c(C)c(-c2ccccc2)n(-c2ccccc2)c1=O,33,33,5,34,56*,24,43*
COc1ccc2c(c1)C(=O)N(c1ccc(C)cc1C)C(=O)C2(C)C,33,34,3,-10,55*,36,57*
Cc1ccc(-c2nc3c(Cl)cc(Cl)cc3c(=O)n2O)cc1,9,14,90*,72,54*,1,53*
O=C(N/N=C/C=C\c1ccco1)c1cccs1,9,18,0,7,64*,23,53*
COC(=O)c1ccc(NC(=O)c2nc(S(=O)(=O)Cc3cccc(C)c3)ncc2Cl)cc1,32,16,104*,109*,69*,1,51*
Cc1cccc(NC(=O)c2nc[nH]c2C(=O)N2CCN(C(=O)OC(C)(C)C)CC2)c1,9,29,.,8,13,-2,.
COc1ccc(/C=N/NC(=O)NC23CC4CC(CC(C4)C2)C3)c(OC)c1,37,-3,9,4,55*,13,45*
NNC(=O)c1cc2cc(Oc3ccccc3)ccc2[nH]1,37,29,17,13,59*,26,15
O=C(Nc1ccc2nc(-c3ccc(Br)o3)[nH]c2c1)c1ccco1,7,11,1,4,57*,38,66*
OC[C@@H]1CC[C@@H](Cc2ccc(-c3ccccc3)cc2)O1,30,.,.,-4,53*,20,32
COc1ccc(C(=O)NC2CCN(Cc3ccccc3)C2)cc1S(=O)(=O)N1CCOCC1 (configuration not stated),-3,9,.,-4,7,2,.
Cc1ccc(Nc2nc(-c3sc(N)nc3C)cs2)cc1,33,20,19,-5,65*,33,63*
Cc1ccc(S(=O)(=O)c2c(C)nn(C(C)(C)C)c2OC(=O)c2cccs2)cc1,30,12,4,2,51*,24,39
Cc1cc(N/N=C/c2cccc([N+](=O)[O-])c2)nc(-n2nc(C)cc2C)n1,40,26,19,2,15,30,.
